Screening results deposited in PubChem by NMMLSC.
Rows were chosen to be rich in hits. Some 1.2% of all compounds tested hit in one or more screens of this group.
RGS8-Gao reg: RGS8-Galphao binding modulators, primary screen, biochemical, multiplexed bead flow cytometry; Guanine nucleotide-binding protein G(o) subunit alpha (Homo sapiens), P09471; actives lie on both sides; response (percent of control binding), % at 10 µM; actives 0.34% (n = 220,000); AID 1423, 2008; in the data active = response below about 60% or above about 140%; inactive = in between;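 also: Galphao activated as the GDP aluminium fluoride complex binding bead-coupled RGS8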
Target sequence (P09471 whole entry, looked up): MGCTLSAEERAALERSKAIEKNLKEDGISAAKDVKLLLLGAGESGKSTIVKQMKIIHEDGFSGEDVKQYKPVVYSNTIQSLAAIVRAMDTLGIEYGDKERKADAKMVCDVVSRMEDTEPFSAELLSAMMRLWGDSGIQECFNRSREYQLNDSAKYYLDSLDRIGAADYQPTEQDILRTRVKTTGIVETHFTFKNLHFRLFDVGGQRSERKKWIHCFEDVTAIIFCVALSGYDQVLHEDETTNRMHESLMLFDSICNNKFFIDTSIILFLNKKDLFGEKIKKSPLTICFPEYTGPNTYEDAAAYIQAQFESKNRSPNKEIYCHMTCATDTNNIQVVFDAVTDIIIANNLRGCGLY
Avidin bead fluor: green autofluorescence of compounds with avidin beads – biophysical, 488/530 nm, flow cytometry, artefact control, profiling panel | actives 0.38% (n = 220,000) | fluorescence (KMESF) at 10 µM | compound fluorescence 488/530 nm; stronger effect = higher value; in the data active = fluorescence above about 47
RGS4-Gao reg: modulators of RGS4 binding to Galphao, primary screen, biochemical, multiplexed bead flow cytometry. binding response (% of control), % at 10 µM. actives lie on both sides. actives 0.33% (n = 220,000); in the data active = binding response below about 49% or above about 150%; inactive = in between;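 also: fluorescent Galphao activated with aluminum fluoride binding bead-coupled RGS4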
GSH fluor: compound fluorescence on glutathione beads, profiling panel, artefact control, biophysical, 488/530 nm, flow cytometry; fluorescence (KMESF) at 10 µM; actives 0.25% (n = 190,000); GSH beads flow cytometry, compound fluorescence 488/530 nm; stronger effect = higher value; AID 1776, 2009; in the data active = fluorescence above about 89;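 also: glutathione beads carrying GST-tagged Bcl family fusion proteins plus one bare bead set; values are compound well signal with DMSO vehicle wells as background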
RGS16-Gao: modulators of RGS16 binding to Galphao, primary screen, biochemical, human proteins, multiplexed bead flow cytometry; binding response (% of control), % at 10 µM; bead-based flow cytometry RGS16-Galphao binding, fluorescence; actives lie on both sides; actives 0.38% (n = 220,000); AID 1441, 2008; Regulator of G-protein signaling 16 (Homo sapiens) + Guanine nucleotide-binding protein …;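 also: Galphao activated by GDP with aluminum fluoride before binding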
RGS7-Gao reg: RGS7-Galphao binding modulators, primary screen, biochemical, multiplexed bead flow cytometry; actives 0.35% (n = 220,000); actives lie on both sides; binding response (% of control), % at 10 µM; AID 1439, 2008; Guanine nucleotide-binding protein G(o) subunit alpha (Homo sapiens), P09471; in the data active = binding response below about 49% or above about 150%; inconclusive = no clear call, values can overlap the other calls; inactive = in between;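 also: fluorescent Galphao held in activated GDP-AlF4 state binding bead-coupled RGS7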
RGS-Gao: modulators of RGS–Galpha-o binding, primary screen, biochemical, multiplexed beads, flow cytometry, RGS4/7/8/16/19. actives 99% (n = 1,600). AID 1504, 2009. multiplexed bead flow cytometry. shares compounds with RGS16-Gao. RGS4–Galpha-o binding response, % at 10 µM;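 also: fluorescently labeled Galpha-o bound to GDP with aluminium fluoride binding biotinylated RGS beads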
Target sequence (P09471 whole entry, looked up): as above
Target sequence (P49798 whole entry, looked up): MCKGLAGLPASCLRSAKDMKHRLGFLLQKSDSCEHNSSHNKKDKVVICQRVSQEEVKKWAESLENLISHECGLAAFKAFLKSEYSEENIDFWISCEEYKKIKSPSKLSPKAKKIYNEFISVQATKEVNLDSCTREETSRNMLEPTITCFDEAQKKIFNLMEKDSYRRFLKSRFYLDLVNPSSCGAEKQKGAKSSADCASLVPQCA
Biotin-avidin: disruption of biotin probe capture by avidin, counter-screen for RGS protein interaction modulators, biochemical, flow cytometry, bead-based; 1,700 tested, under 10 active; shares compounds with RGS16-Gao; streptavidin beads, fluorescein-biotin binding; inhibition, % at 10 µM;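 active = inhibition above 50%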;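 also: median green fluorescence of gated singlet beads compared with DMSO control wells; 0% = DMSO wells and 100% = complete loss of bead fluorescence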
RGS8-Gao confirm: RGS8-Galphao binding modulators, confirmation, biochemical, multiplexed bead flow cytometry, single concentration; actives 3% (n = 1,700); AID 1836, 2009; shares compounds with RGS16-Gao; bead-based flow cytometry RGS8-Galphao binding, fluorescence; actives lie on both sides; binding response (% of control), % at 10 µM; in the data active = binding response below about 72% or above about 130%; inactive = in between;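 also: Galphao activated as GDP AlF4 complex before binding bead RGS8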
RGS7-Gao confirm: RGS7-Galphao binding modulators, confirmation, biochemical, multiplexed bead flow cytometry, single concentration. shares compounds with RGS16-Gao. bead-based flow cytometry RGS7-Galphao binding; actives lie on both sides. response (percent of control binding), % at 10 µM. actives 7.8% (n = 1,700); in the data active = response below about 75% or above about 130%; inactive = in between;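 also: fluorescent Galphao activated with GDP and aluminum fluoride binding bead-coupled RGS7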
RGS16-Gao conf: modulators of RGS16-Galphao protein binding, confirmation, biochemical, single concentration, multiplexed bead flow cytometry; shares compounds with RGS16-Gao; bead-based flow cytometry; actives lie on both sides; response (% of control binding), % at 10 µM; actives 4% (n = 1,700); in the data active = response below about 74% or above about 130%; inactive = in between;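 also: Galphao activated as the GDP aluminium fluoride complex binding bead-coupled RGS16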
RGS4-Gao single: modulators of RGS4-Galphao protein binding, confirmation, biochemical, single concentration, multiplexed bead flow cytometry | shares compounds with RGS16-Gao | actives lie on both sides | binding response (% of control), % at 10 µM | actives 4% (n = 1,700); in the data active = binding response below about 74% or above about 130%; inactive = in between
RGS19-Gao conf: regulators of RGS19-Galphao binding, confirmation, biochemical, single point, multiplexed bead flow cytometry; bead-based flow cytometry RGS19-Galphao binding; actives lie on both sides; shares compounds with RGS16-Gao; actives 5% (n = 1,700); AID 1841, 2009; response (percent of control binding), % at 10 µM; in the data active = response below about 50% or above about 160%; inactive = in between;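 also: 100% = no compound control and 0% = blank background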
* marks the source's active call; other numbers are inactive results; i = inactive; ? = inconclusive; / = no result shown; [ ] = dose if it differs, or a comment. Unless noted, no rule for the calls is given here.

SMILES | RGS8-Gao reg | Avidin bead fluor | RGS4-Gao reg | GSH fluor | RGS16-Gao | RGS7-Gao reg | RGS-Gao | Biotin-avidin | RGS8-Gao confirm | RGS7-Gao confirm | RGS16-Gao conf | RGS4-Gao single | RGS19-Gao conf
Cc1ccc(OCCCCn2c(CO)nc3ccccc32)cc1 | 101 | 12 | 100 | 10 | 103 | 101 | / | / | / | / | / | / | /
Cc1ccc(NCc2nnc(SCC(=O)NNC(=O)Cc3ccccc3)n2C)cc1 | 93 | 12 | 95 | / | 90 | ? | / | / | / | / | / | / | /
CCN1CCN(C(=O)C2CCN(S(=O)(=O)c3cccc4cccnc34)CC2)CC1 | 120 | 13 | 104 | 20 | 192*[activator] | 115 | 104* | -1 | 101 | 100 | 105 | 103 | 103
CC(C(=O)OCc1nnc(-c2ccccc2)o1)N1C(=O)C2CCCCC2C1=O (configuration not stated) | 94 | 8 | 87 | 12 | 84 | 95 | / | / | / | / | / | / | /
O=C(O)C1CCN(C(=O)CCc2ccccc2)CC1 | 100 | 6 | 102 | / | 106 | ? | / | / | / | / | / | / | /
CC(C)(C)c1cc(C(=O)N/N=C/c2ccco2)n[nH]1 | 136 | 17 | 114 | 9 | 279*[activator] | 115 | 114* | 0 | 95 | 91 | 94 | 94 | 87
CC1CCN(Cc2cc(=O)oc3ccc4ccccc4c23)CC1 | 101 | 6 | 101 | / | 100 | ? | / | / | / | / | / | / | /
O[C@@H]1C2CCCC1[C@]1(O)CCCCC1C2 (some centres not stated) | 102 | 11 | 102 | 33 | 113 | 101 | / | / | / | / | / | / | /
CCOc1ccc(NC(=O)CSC(N)=O)cc1 | 163*[activator] | 5 | 100 | 43 | 243 | 106 | 100* | 1 | 103 | 90 | 100 | 95 | 91
CC(C)Oc1ccc(C(CC(=O)O)NC(=O)c2cccs2)cc1 (configuration not stated) | / | / | / | 30 | / | / | / | 2 | 94 | 81 | 88 | 86 | 90
Cc1noc(C)c1CSc1ncnc2sc(C)c(C)c12 | 104 | / | 102 | 46 | / | / | / | -1 | 102 | 98 | 102 | 103 | 96
Cc1[nH]c2ccccc2c1/C=N/NC(=O)CNC(=O)c1cccs1 | 98 | 9 | 89 | / | 106 | ? | / | / | / | / | / | / | /
O=C(Nc1ccc2ncccc2c1)c1cc(Cl)ccc1Cl | 97 | 9 | 101 | 14 | 101 | 97 | / | / | / | / | / | / | /
Cc1ccc(C)n1-c1ccc(C(=O)O)cc1 | 61 | 11 | 66 | 12 | 73 | 39* | 66* | 0 | 96 | 92 | 98 | 98 | 102
CCCC(C(=O)c1ccccc1)n1cncn1 (configuration not stated) | 81 | 2 | 70 | 4 | -9.0* | 78 | 70* | -1 | 101 | 101 | 102 | 102 | 101
C=CCNC(=O)N[C@@H](Cc1ccccc1)C(=O)OC | 94 | 6 | 91 | / | 92 | ? | / | / | / | / | / | / | /
NS(=O)(=O)c1ccc(NC(=O)N[C@@H](Cc2ccccc2)C(=O)O)cc1 | 103 | 6 | 102 | 61 | 101 | 102 | / | / | / | / | / | / | /
O=C(NCC1CCCO1)C(c1cccs1)N(Cc1ccccc1Cl)C(=O)c1ccc(-c2ccccc2)[nH]1 (configuration not stated) | 119 | 14 | 99 | 7 | 178*[activator] | 87 | 99* | 2 | 101 | 98 | 102 | 99 | 92
O=C(COc1ccccc1C(=O)N/N=C\c1ccc(O)c(O)c1)N/N=C/c1ccc(O)c(O)c1 | 37* | 4 | 17* | 4 | 16* | 14* | / | -4 | 61* | 21* | 60* | 54* | 53
COc1ccc(OC)c(C2=NOC(C(=O)Nc3cccc(C(C)=O)c3)C2)c1 (configuration not stated) | 99 | 413* | 157*[activator] | 51 | 118 | 303*[activator] | / | 3 | 93 | 88 | 91 | 93 | 93
CCOC(=O)/C=C1\SCC(=O)N1CC(=O)Nc1ccc2c(c1)CCC2 | 103 | 11 | 104 | 26 | 103 | 99 | / | / | / | / | / | / | /
CCN(CC)CCN1C(=O)C(=O)/C(=C(/O)c2c(C)[nH]c(C(=O)OC)c2C)C1c1ccccc1OC (configuration not stated) | 145*[activator] | 23 | 176*[activator] | 6 | 266 | 159*[activator] | / | 0 | 100 | 108 | 103 | 105 | 101
CCOC(=O)/C(C#N)=C/Nc1cc(OC)ccc1OC | 106 | 4 | 103 | 9 | 120 | 107 | / | / | / | / | / | / | /
Cc1ccc(N2C(=O)c3cccc4c(Oc5ccccc5[N+](=O)[O-])ccc(c34)C2=O)c(C)c1 | 126 | 14 | 121 | 2 | 235*[activator] | 122 | 121* | 1 | 107 | 110 | 107 | 108 | 115
Cc1cccc(N2C(=O)C3C4CC(=O)C(c5ccccc54)C3C2=O)c1C (configuration not stated) | 101 | 9 | 104 | 13 | 104 | 102 | / | / | / | / | / | / | /
CS(=O)(=O)N(CCc1ccccc1)CC(=O)NCc1ccc2c(c1)OCO2 | 14* | 0 | 11* | 42 | 3.7* | 13* | / | 0 | 93 | 88 | 90 | 90 | 90
